Screening data (PubChem BioAssay)
DT40 TDP1 CPT: DT40-hTDP1 cell growth loss with CPT; chicken DT40 Tdp1-/-;hTDP1 cells + 20 nM CPT, ATP luminescence, 48 h; Potency, µM (doses to about 46.2 µM), for the others: at the top dose activity change, negative = growth inhibition, most hits filed as inhibitors; 12% of 420,000 active; AID 686979; also: nearly all actives have a fitted effect of over 55% in size
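Chicken DT40 Tdp1-/- cells stably complemented with human TDP1 were seeded at 400 cells/well in medium containing 20 nM camptothecin, exposed to pin-transferred compounds, and grown at 37 °C for at least 48 hr. Viability was read as ATP luminescence.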
TDP1 block: inhibitors of human tyrosyl-DNA phosphodiesterase TDP1; Q9NUW8; recombinant TDP1, AlphaScreen DNA substrate cleavage; Potency, µM (top dose mostly 130 µM), inactives show at the highest dose activity change, negative = inhibition, actives largely listed as inhibitors; 0.28% of 350,000 active; AID 485290; also: nearly all actives have a fitted effect of over 40% in size
Target sequence (Q9NUW8 whole entry, looked up): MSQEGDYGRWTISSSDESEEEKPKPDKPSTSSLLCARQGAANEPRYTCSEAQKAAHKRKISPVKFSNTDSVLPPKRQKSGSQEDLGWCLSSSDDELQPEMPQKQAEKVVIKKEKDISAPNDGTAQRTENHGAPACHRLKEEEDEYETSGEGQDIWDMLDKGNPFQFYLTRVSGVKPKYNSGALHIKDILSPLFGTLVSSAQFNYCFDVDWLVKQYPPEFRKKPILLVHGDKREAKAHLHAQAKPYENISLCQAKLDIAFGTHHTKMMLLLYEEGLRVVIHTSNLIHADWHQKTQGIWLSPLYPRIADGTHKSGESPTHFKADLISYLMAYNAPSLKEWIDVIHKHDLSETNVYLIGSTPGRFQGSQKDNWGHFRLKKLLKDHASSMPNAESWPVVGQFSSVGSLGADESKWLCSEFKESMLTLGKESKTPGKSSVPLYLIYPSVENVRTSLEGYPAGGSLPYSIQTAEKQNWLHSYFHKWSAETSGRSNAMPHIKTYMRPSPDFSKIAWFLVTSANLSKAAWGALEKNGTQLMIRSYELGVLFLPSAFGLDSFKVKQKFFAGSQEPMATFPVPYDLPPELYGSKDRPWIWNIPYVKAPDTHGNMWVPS
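Steps: enzyme plus compound, 15 min RT; add biotin/phosphotyrosine-FITC oligonucleotide (15 nM final), react 5 min; add donor/acceptor beads (10 ug/ml final), 10 min; read AlphaScreen. Tdp1 at 1 nM final.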
TDP1 cell noCPT: qHTS for Inhibitors of human tyrosyl-DNA phosphodiesterase 1 (TDP1): qHTS in cells in absence of CPT; Potency, µM (titrated, usually from 46.2 µM), inactives show top-dose activity change, negative = growth inhibition, most hits filed as inhibitors; 15% of 420,000 active; AID 686978, 2013; DT40 Tdp1-/- hTDP1 cells, no CPT, ATP luminescence, 48 h; also: nearly all actives have a fitted effect of over 55% in size
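Luminescent ATP content (CellTiter-Glo) served as the growth readout. Knockout chicken DT40 cells expressing human TDP1 were exposed to compounds without camptothecin for a minimum 48 hr at 37 °C.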
PLK1 PBD inh: blocks phosphopeptide binding to human PLK1 polo-box domain. Plk1 PBD binding of FITC phosphopeptide, fluorescence polarization. P53350. 2.8% of 360,000 active. Potency, µM, for inactives: max response, negative = inhibition, most hits filed as inhibitors; also: series mostly up to about 57 µM; nearly all actives have a fitted effect of over 65% in size
VDR inh: inhibitors of human vitamin D receptor; P11473; VDR-SRC2-3 peptide fluorescence polarization, 2 h; Potency, µM, for the others: max response, negative = inhibition, usual class: inhibitors; 0.93% of 400,000 active; AID 504847
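FP read-out; VDR + SRC2-3 coactivator peptide; 23 nl compound by pintool; 2 h RT incubation; reagents held at 4 deg C, protected from light.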
GCN5L2 inh: inhibitors of human GCN5L2 histone acetyltransferase; Q92830; GCN5L2 HAT assay, ThioGlo1 CoA-SH fluorescence; Potency, µM (highest dose often 58.9 µM), for inactives: top-dose activity change, negative = inhibition, most hits filed as inhibitors; 0.21% of 390,000 active; AID 504327
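GCN5L2 (20 nM) in 50mM HEPES pH 7.5, 0.1mM EDTA, 0.01% Tween-20 preincubated 15 min with compounds at room temperature. Reaction started with H3(1-25) 75uM, acetyl-CoA 70uM, ThioGlo1 50uM; CoA-thiol fluorescence (Ex340/Em540) read at 0 and 20 min.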
* hit, by the source's call; ? = inconclusive; / = not tested or not shown; [ ] = remark or other dose. Most compounds without a hit are left out; they make up all but 18% or so of the library. Calls follow the shape of the dose curve; as a rule, active = well fitted curve in the direction sought with a large enough effect; inconclusive = small, poorly fitted or top-dose-only effect, or another doubt; inactive = no such curve, though single readings can be large; an effect the other way counts as inactive or inconclusive. % is scaled to controls: 0 for no effect and ±100 for the full control effect; potency is read from the fitted curve at half-maximal effect.

SMILES	DT40 TDP1 CPT	TDP1 block	TDP1 cell noCPT	PLK1 PBD inh	VDR inh	GCN5L2 inh
Cc1ccc2c(C)c3ccc4ccccc4c3c[n+]2c1	3.66µM*	/	4.61µM*	-3.5%	-1.5%	/
Cc1ccc2ccccc2c1	/	15.5%	/	/	/	/
C[C@H]1CCC[C@@H](O)CCC/C=C/c2cc(O)cc(O)c2C(=O)O1	?	5.1%	20.6µM*	2.9%	-1.5%	-3.0%
O=[N+]([O-])c1ccc(Cl)cc1	8.6%	1.0%	-6.9%	-0.7%	-18.4%	?
Cc1cccc(OP(=O)(Nc2ccc(F)cc2)Oc2cccc(C)c2)c1	-28.0%	0.0%	?	-6.8%	-0.3%	-8.5%
CC(Cl)(Cl)Cl	/	7.0%	/	/	/	/
Oc1ccc(O)c2c1C1(Cl)C(Cl)=C(Cl)C2(Cl)C1(Cl)Cl	23.1µM*	/	16.4µM*	-4.9%	11.5%	/
COC(=O)C1=C(c2cccc(OC)c2OC)C[C@@H]2CC[C@H]1N2C(=O)NC(C)C	?	/	-14.3%	-2.5%	-9.7%	/
CC(=O)C1=C(O)C2(C)c3c(O)c(C)c(O)c(C(C)=O)c3OC2CC1=O (stereo not given)	?	/	23.1µM*	2.0%	/	/
C[C@H]1O[C@@H](O[C@H]2[C@@H](O)C[C@H](O[C@H]3[C@@H](O)C[C@H](O[C@H]4CC[C@]5(C)C6CC[C@]7(C)[C@@H](C8=CC(=O)OC8)CC[C@]7(O)C6CC[C@@H]5C4)O[C@@H]3C)O[C@@H]2C)C[C@H](O)[C@@H]1O (stereo not given in full)	0.335µM*	14.1%[56.1 µM]	0.376µM*	/	7.2%	1.8%
CC(=O)c1cccc(OCC(O)CN2CC=C(c3ccccc3)CC2)c1 (stereo not given)	?	-8.1%	16.4µM*	-3.1%	-6.2%	-6.8%
CCC(=NCC1CCCO1)c1c(O)n(-c2ccccc2C)c(=O)[nH]c1=O (stereo not given)	2.6%	3.5%	-21.5%	-6.5%	8.2%	4.5%
C=CCn1c(O)c(C(CC)=NCCCO)c(=O)[nH]c1=O	-5.9%	3.2%	8.2µM*	-0.9%	3.1%	0.0%
CCOP(=O)(OCC)C(O)c1ccccc1 (stereo not given)	1.0%	/	-27.2%	-4.1%	-6.7%	-0.2%
COc1ccc(Cn2c(N)c(C(=O)NCc3ccco3)c3nc4ccccc4nc32)cc1OC	6.51µM*	0.0%	6.51µM*	-17.0%	2.0%	-5.9%
CCCCCCCCCCCCCC(=O)O[C@@H]1[C@@H](C)[C@@]2(O)[C@H](C=C(CO)C[C@]3(O)C(=O)C(C)=C[C@@H]23)[C@@H]2C(C)(C)C12OC(C)=O (stereo not given in full)	/	15.8%	/	/	-2.6%	-19.2%
CN(C)c1ccc(CCN2CCOCC2)cc1	1.7%	3.6%	9.5%	-1.6%	-27.0%	2.4%
CC1(O)CCC2C3CCC4=CC(=O)CCC4=C3C=CC21C (stereo not given)	9.2µM*	/	14.6µM*	-1.0%	-11.0%	/
NCC(CC(=O)O)c1ccc(Cl)s1 (stereo not given)	11.2%	4.9%	-1.2%	/	3.7%	-1.4%
CCCCOP(=O)(OCCCC)C1(C)CC(=O)CC(C)(C)C1 (stereo not given)	?	/	-24.6%	-4.5%	-13.6%	/
C(CCOCC1CO1)COCC1CO1 (stereo not given)	/	13.8%	/	/	/	/
[Cl-].[Cl-].[Hg+2]	0.75µM*	35.5µM*	0.335µM*	/	2.51µM*	0.141µM*
CCCCCCCCCC[n+]1cccc([C@@H]2CCCN2C)c1	/	2.3%	/	/	-22.2%	8.91µM*
CN(C)CC1CSCCC1(O)c1ccccc1 (stereo not given)	0.3%	2.5%	-13.1%	-10.0%	10.7%	-2.6%
Fc1ccccc1CN1Cc2ccccc2-n2nncc2C1	?	/	23.1µM*	-0.8%	/	/
SMILES	DT40 TDP1 CPT	TDP1 block	TDP1 cell noCPT	PLK1 PBD inh	VDR inh	GCN5L2 inh
O=C(Nc1ccc(Cl)c(C(F)(F)F)c1)NC1CC2CCCC(C1)N2Cc1ccccc1 (stereo not given)	18.4µM*	4.9%	13µM*	2.6%	3.0%	-6.6%
CCCCCOc1c(OC)ccc2cc(C(=O)NCc3ccc4c(c3)OCO4)c(=O)[nH]c12	/	8.2%	/	/	1.4%	4.1%
Nc1ccc(Cl)cc1N	?	20.6%	-29.5%[92.5 µM]	/	/	/
COC(=O)C1=C(c2ccc(F)cc2OCc2ccccc2)C[C@@H]2CC[C@H]1N2C(=O)NCc1ccc([N+](=O)[O-])cc1	?	-0.9%	?	-21.1%	-29.2%	-13.5%
COc1ccccc1N1CCN(C(=O)CCCn2c(=S)[nH]c3ccccc3c2=O)CC1	8.2µM*	/	5.17µM*	-0.3%	/	/
COC(=O)C1CN(C#N)N(c2ccc(Cl)cc2)C12c1ccccc1-c1ccccc12 (stereo not given)	3.26µM*	2.5%	2.91µM*	?	?	-10.9%
COc1ccc(NC(=O)N2CC[C@@]3(CCCN(C(=O)Oc4ccccc4)C3)C2)cc1	8.4%	/	-2.0%	/	4.9%	8.3%
COCCN1C(=O)/C(=C/c2c(OC)cc(OC)cc2OC)C(=O)N(c2ccccc2)C1=O	-12.8%	/	20.0%	?	-11.0%	-26.8%
CCCCn1nnnc1C(c1ccnc2ccccc12)N1CCC2(CC1)C(=O)NCN2c1ccccc1 (stereo not given)	16.4µM*	/	?	-3.0%	/	/
CC(C)Cc1nc(N2CCNCC2)c(C#N)c2c1CCC2	?	?	18.4µM*	-10.8%	-11.2%	-1.7%
Cc1cc(NC(=O)CCl)no1	13µM*	5.1%	18.4µM*	-11.8%	12.4%	-2.6%
C[C@@H]1CN([C@H](C)CO)C(=O)CCCn2cc(nn2)CO[C@H]1CN(C)C(=O)Oc1cccc2ccccc12	11.4%	/	-26.7%	-18.8%	/	/
CC(O)CN1CCN(CC(=O)[O-])CCN(CC(=O)[O-])CCN(CC(=O)[O-])CC1.[Gd+3] (stereo not given)	-26.4%	/	-0.9%	/	/	/
COC(=O)C1=C(c2cccc(OCc3ccccc3)c2)C[C@@H]2CC[C@H]1N2C(=O)NCc1ccc(OC)c(OC)c1	16.4µM*	0.2%	14.6µM*	-0.7%	-2.4%	-17.0%
COC(=O)C1=C(c2ccc(OCc3ccccc3)cc2)C[C@@H]2CC[C@H]1N2C(=O)NCc1ccc(C(C)(C)C)cc1	11.6µM*	/	9.2µM*	-5.0%	/	/
O=C(c1ccco1)N1CCC2(CC1)CN(Cc1ccncc1)C2	3.7%	/	-2.5%	/	-9.3%	7.1%
CC(N=Cc1c(O)[nH]c(=O)[nH]c1=O)c1ccccc1 (stereo not given)	-13.0%	-2.0%	?	-13.8%	-8.6%	-7.4%
